This is a sample that favours compounds with a hit; in the whole collection about 21% have one here.
SARS PLP yeast: blocks SARS-CoV papain-like protease in a yeast assay; S. cerevisiae expressing SARS-CoV PLpro, growth rescue; Potency, µM (top dose mostly 32.9 µM), for the others: at the top dose activity, positive = growth rescue, hits mostly activators; 330,000 tested, 0.19% active; AID 485353; calls by dose curve; note: potency is the fitted concentration of half-maximal effect; 0% is about no effect; nearly all actives have a fitted effect of over 55% in size
NS1 inh: influenza NS1 inhibition. Potency, µM (series often up to 46.1 µM), inactives show top-dose activity, positive = more growth. 270,000 tested, 0.4% active. AID 2326; calls by dose curve; note: potency is the fitted concentration of half-maximal effect; actives are rising curves; nearly all actives have a fitted effect of over 50% in size
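A cell-based growth assay was used: compounds that relieve NS1-induced slow growth of budding yeast raise OD600. Assay medium was yeast nitrogen base with ammonium sulphate and -URA supplement, pH 6.0, with 2% galactose.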
Cycloheximide cs: affects cycloheximide protein synthesis inhibition readout, counter-screen. cell reporter, cycloheximide protein synthesis inhibition counterscreen. 300,000 tested, 12% active. AID 2314. max response, %; in the data active = max response mostly above about 13%, no sharp cut-off; inactive = mostly below about 14%; note: read at 38.3 µM for the half of the compounds with a filed dose; 0% is about no effect
Shiga inhibitor: inhibitors of Shiga toxin in Vero cells | inhibition, % at 38.7 µM | 290,000 tested, 9.2% active | Vero cells, Shiga toxin protein synthesis inhibition reporter; in the data active = inhibition mostly above about 28%, no sharp cut-off; inactive = mostly below about 43%; note: 0% is about no effect
Pf growth 48h: inhibits P. falciparum growth in the first generation, 48 h; P. falciparum luciferase growth in erythrocytes, 48 h; Potency, µM (highest dose often 28.7 µM), without a hit: at the top dose activity change, negative = inhibition, hits mostly inhibitors; 310,000 tested, 5.9% active; note: potency is the fitted concentration of half-maximal effect; % is set by controls: 0 for no effect and ±100 for the full control effect
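Cell-based growth assay: transgenic P. falciparum expressing firefly luciferase, cultured in red cells within RPMI 1640 containing 0.5% w/v Albumax, 24 mM bicarbonate and gentamycin. A drop in luciferase activity indicates inhibition.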
Pf growth 96h: P. falciparum growth inhibition at 96 hour, primary screen for plastid delayed-death inhibitors. Potency, µM (doses to about 28.7 µM), for inactives: at the highest dose activity change, negative = inhibition, most hits filed as inhibitors. P. falciparum luciferase reporter growth, 96 h. 320,000 tested, 6.9% active. AID 504834; note: potency is the fitted concentration of half-maximal effect; % is set by controls: 0 for no effect and ±100 for the full control effect
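Plates of compound plus infected erythrocytes (2% hematocrit, 0.05% parasitemia final) incubate 96 hours, 37 C, 5% CO2. Detection reagent added; reduced luminescence from the parasites' luciferase reporter flags inhibition.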
* marks the source's active call; other numbers are inactive results; [ ] = remark or other dose. Unless noted, calls come from the whole dose curve; as a rule, active = well fitted inhibition curve with a large enough effect; inconclusive = small, poorly fitted or top-dose-only effect, or another doubt; inactive = no such curve, though single readings can be large or run the other way.

`Cc1ccc2c(c1)c(N=Nc1cccc(C(=O)O)c1)c(O)n2C` gave SARS PLP yeast 3.8%, Cycloheximide cs 15.5*, Shiga inhibitor 59.9*, Pf growth 48h 36.9% and Pf growth 96h inconclusive.
`CC(=O)c1ccc(Nc2nc3ccc(C)cc3n3cnnc23)cc1` gave SARS PLP yeast -0.4%, NS1 inh 4.0%, Cycloheximide cs 16.6*, Shiga inhibitor 28.5, Pf growth 48h -6.5%[0.00184 µM] and Pf growth 96h 20.8%.
O=C(CN1CCCCC1)Nc1ccccc1 was read as SARS PLP yeast -2.4%, NS1 inh -2.6%, Cycloheximide cs -0.9, Shiga inhibitor -23.2 and Pf growth 96h 57.5%.
CCn1c(C)c(C(C)=O)c(N2CCCCC2)nc1=S was read as SARS PLP yeast 0.8%, NS1 inh 1.8%, Cycloheximide cs 1.6, Shiga inhibitor -7.2, Pf growth 48h -0.2% and Pf growth 96h 11.7µM*.
For O=C(Nc1nc2cc3c(cc2s1)OCO3)c1ccc(N2C(=O)CCC2=O)cc1 the results were SARS PLP yeast -1.3%, NS1 inh -1.5%, Cycloheximide cs -0.1, Shiga inhibitor 19.3, Pf growth 48h 2.2% and Pf growth 96h 7.9%.
`Cc1ccc(NC(=O)CSc2nc3ccc(Nc4nc(N5CCOCC5)nc(N5CCOCC5)n4)cc3s2)cc1` gave SARS PLP yeast 8.3%, NS1 inh 23.5%, Cycloheximide cs 4.8, Shiga inhibitor 7.2, Pf growth 48h inconclusive and Pf growth 96h inconclusive.
CCOc1ccc(/C=N/NC(=O)c2cc(-c3cccn3C)n[nH]2)cc1 was read as SARS PLP yeast 0.6%, Cycloheximide cs -7.4, Shiga inhibitor -13.1, Pf growth 48h -11.6% and Pf growth 96h -25.1%.
O=c1[nH][nH]c2cc(=O)n(-c3ccc(Cl)cc3)nc12 was read as SARS PLP yeast 5.4%, Cycloheximide cs -3.8, Shiga inhibitor -12.1, Pf growth 48h 21.7% and Pf growth 96h 15.5%.
`CC1(C(=O)Nc2ccccc2)Cc2ccccc2C(=O)O1` (stereo not drawn) gave SARS PLP yeast 0.0%, NS1 inh 0.9%, Cycloheximide cs -3.3, Shiga inhibitor -2.3, Pf growth 48h 0.6% and Pf growth 96h 9.28µM*.
Screening CCOc1ccc(S(=O)(=O)N(C)CCO)cc1-c1nc2c(C(C)(C)C)nn(C)c2c(=O)[nH]1 returned SARS PLP yeast 2.0%, NS1 inh 5.2%, Cycloheximide cs -7.0, Shiga inhibitor -4.0, Pf growth 48h 11.7µM* and Pf growth 96h -7.6%.
Screening CCOC(=O)c1csc(NC(=O)CC2CCCC2)n1 returned SARS PLP yeast -0.2%, Cycloheximide cs 25.0*, Shiga inhibitor 32.1*, Pf growth 48h 17.9% and Pf growth 96h -5.8%.
CC1(C)C=Cc2c(c3c(c4c(=O)c(-c5ccc(O)cc5)coc24)OC(C)(C)CC3)O1 was read as SARS PLP yeast -6.4%, NS1 inh 5.0%, Cycloheximide cs 0.7, Shiga inhibitor -15.2, Pf growth 48h inconclusive and Pf growth 96h 9.28µM*.
`Cc1[nH]n(-c2ccccc2)c(=O)c1/C=N/NC(=O)c1cccc([N+](=O)[O-])c1` gave SARS PLP yeast 6.8%, NS1 inh -3.2%, Cycloheximide cs -2.5, Shiga inhibitor -8.6, Pf growth 48h 30.3% and Pf growth 96h inconclusive.
O=C(CSc1cn(Cc2ccccc2)c2ccccc12)Nc1nccs1 was read as SARS PLP yeast -3.7%, NS1 inh -1.3%, Cycloheximide cs 37.1*, Shiga inhibitor 75.8* and Pf growth 96h inconclusive.
For COc1cccc(CN2CCN(c3nc4nonc4nc3N3CCCCC3)CC2=O)c1 the results were SARS PLP yeast 0.3%, NS1 inh 0.9%, Cycloheximide cs 1.2, Shiga inhibitor -6.2, Pf growth 48h inconclusive and Pf growth 96h inconclusive.
Screening Cc1cc(C)c2c(N)c(C(=O)c3cccc(Cl)c3)sc2n1 returned SARS PLP yeast 13.6%, NS1 inh 6.6%, Cycloheximide cs -1.2, Shiga inhibitor -5.0, Pf growth 48h 6.3% and Pf growth 96h inconclusive.
N#Cc1c2c(c(NCc3ccco3)n3c1nc1ccccc13)CCC2 was read as SARS PLP yeast -2.9%, NS1 inh 4.4%, Cycloheximide cs -4.2, Shiga inhibitor 27.9, Pf growth 48h 1.04µM* and Pf growth 96h 0.738µM*.
Cc1ccc(CSc2nc3nc(C)cc(C)c3c(=O)[nH]2)cc1 was read as SARS PLP yeast -2.1%, Cycloheximide cs 11.9, Shiga inhibitor -18.4, Pf growth 48h 13.6% and Pf growth 96h 11.6%.
COC(=O)C(Cc1ccccc1)NC(=O)CCCC(=O)NCc1cccc(OC)c1 (stereo not drawn) was read as SARS PLP yeast 1.0%, NS1 inh -19.8%, Cycloheximide cs -1.6, Shiga inhibitor -7.6, Pf growth 48h 20.6% and Pf growth 96h -28.4%.
COc1ccccc1NC(=O)CSc1nnc(-c2ccc(NC(C)=O)cc2)n1C was read as SARS PLP yeast 5.0%, NS1 inh 7.1%, Cycloheximide cs 10.3, Shiga inhibitor -2.3, Pf growth 48h -10.1% and Pf growth 96h inconclusive.
C/C(=N\NC(=O)c1nn(C)cc1Br)c1cccc(NC(=O)C2CCCC2)c1 was read as SARS PLP yeast 4.4%, NS1 inh -7.9%, Cycloheximide cs 64.9*, Shiga inhibitor 101.7*, Pf growth 48h 8.8% and Pf growth 96h 5.4%.
Screening Cc1ccc(C2C(C(=O)c3cccs3)=C(O)C(=O)N2c2ccc(S(N)(=O)=O)cc2)cc1 (stereo not drawn) returned SARS PLP yeast 6.2%, NS1 inh inconclusive, Cycloheximide cs 24.5*, Shiga inhibitor 40.4, Pf growth 48h 21.9% and Pf growth 96h 24.3%.
For Cc1ccc(C(=O)N/C(=C/c2ccco2)C(=O)Nc2cccc(C(=O)O)c2)cc1 the results were SARS PLP yeast 3.8%, NS1 inh inconclusive, Cycloheximide cs 21.8*, Shiga inhibitor 28.2, Pf growth 48h -7.6% and Pf growth 96h inconclusive.
For Cc1cc(C)cc(N(CCC#N)C(=O)CSc2nc3ccccc3c(=O)[nH]2)c1 the results were SARS PLP yeast 2.0%.
Screening O=C(/C=C/c1ccccc1[N+](=O)[O-])NCc1ccccc1Cl returned SARS PLP yeast 0.3%, Cycloheximide cs 50.2*, Shiga inhibitor 59.6, Pf growth 48h -10.2% and Pf growth 96h -21.9%.
For COc1cccc(C(=O)NC(=S)Nc2cccnc2)c1 the results were SARS PLP yeast -19.2%, NS1 inh 11.4%, Cycloheximide cs 25.9*, Shiga inhibitor 42.7*, Pf growth 48h 97.8% and Pf growth 96h -25.8%.
Screening CC(C)Cn1nc(C(=O)Nc2cccc(S(=O)(=O)N3CCCC3)c2)c2ccccc2c1=O returned SARS PLP yeast 4.4%, Pf growth 48h 11.7µM* and Pf growth 96h 9.28µM*.
COCCN(C(=S)Nc1ccc(OC)cc1)C1CCN(C(C)C)CC1 was read as SARS PLP yeast 11.3%, NS1 inh -0.7%, Cycloheximide cs 5.5, Shiga inhibitor -7.7, Pf growth 48h -4.0% and Pf growth 96h 11.7µM*.
O/C(=C\c1nc2ccccc2nc1/C=C(\O)c1ccccc1)c1ccccc1 was read as SARS PLP yeast -2.1%, Cycloheximide cs 31.0*, Shiga inhibitor 101.6*, Pf growth 48h 4.4% and Pf growth 96h -7.2%.
